“And” between values parts separate entries of the source, which are not always exact repeats. Equal values may be shown once. About 83,000 compounds went through this panel and 20% of them were active in at least one assay; those are over-represented in the sample as a whole.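 Testing used 96-well plates and a 48-hour single-concentration exposure. Example: -40 means 40% of the starting cells died.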 The source made the active and inactive calls. How the source made its calls: active means growth percent below 10; inactive means the rest.
system: HCT-116 colon; experiment: NCI-60 one-dose screen, 48 h (100 = growth as untreated, 0 = no growth, -100 = all killed); settings: 10 µM unless noted

Structure (SMILES)	growth
CCOC(=O)c1c(-c2ccc(C)cc2)c(C#N)c(=O)n(-c2cccc(C(F)(F)F)c2)c1N	103% (inactive)
c1cc(NCCCCN2CCOCC2)c2ccc3c(ccc4c(NCCN5CCOCC5)ccnc43)c2n1	48.4% (inactive)
CCCO/N=C/c1ccccn1	102% (inactive)
O=C(Nc1ncc(Cc2cccc(C(F)(F)F)c2)s1)c1ccc(-n2cnnn2)cc1	42.4% (inactive)
N=C(N)c1ccc(-c2ccc(-c3ccc(Cl)c(Cl)c3)s2)cc1	-46.6% (active)
NC(=O)c1c(NC(=O)/C=C/c2cccs2)sc2c1CCC(=O)C2	8.1% (active)
CCOc1ccccc1NC(=O)c1cc2ccccc2cc1O	31.9% (inactive)
O=C(CCl)n1nnnc1Cc1ccccc1	102% (inactive)
CCNC(=S)n1nc(SC)c(C(=O)OCC)c1N	96.1% (inactive)
CC/C(=C(/c1ccc(Cl)cc1)c1ccc(OCCN2CCOCC2)cc1)c1ccccc1	77.6% (inactive)
O=S(=O)(O)c1ccc(N=Nc2ccc(N=Nc3cccc4ccccc34)c(S(=O)(=O)O)c2)cc1	102% (inactive)
Nn1c(-c2ccc(Cl)cc2)nc2c(-c3ccc(Cl)cc3)nc3ccc(Cl)cc3c2c1=O	-100% (active)
Nc1ncnc2c1C(c1ccc([N+](=O)[O-])cc1)c1sc3c(F)cccc3c1O2 (centres undefined)	101% (inactive)
COc1ccc(C/C(C)=C(/c2ccc(OCCN3CCCCCC3)cc2)c2ccc(OC(=O)c3ccccc3)cc2)cc1	93.3% (inactive)
COc1ccc2c(c1)oc1c(C)c3c(c(C)c12)C(=O)N(Nc1ccccc1)C3=O	96% (inactive)
CC(=O)c1c(C)nc(SCC(=O)Nc2ccc(Cl)cc2)n1-c1ccc(Cl)cc1	67.7% (inactive)
C=C1C(=O)O[C@H]2[C@H]1CC/C(CNS(=O)(=O)c1ccc3ccccc3c1)=C\CC[C@@]1(C)O[C@@H]21	-87.2% (active)
CN(Cc1ccccc1)c1nc(Cl)c(C2CC(c3ccc4c(c3)OCO4)=NN2c2cc(Cl)cc(Cl)c2)s1 (centres undefined)	87% (inactive)
Cc1cnc(C(=O)NNc2nc3sc4c(c3c(=O)[nH]2)C(C)CCC4)cn1 (centres undefined)	22.5% (inactive)
N#CC1=C(N)Oc2c(sc3c(Br)cccc23)C1c1ccccn1 (centres undefined)	27.9% (inactive)

Structure (SMILES)	growth
Cc1cc2nc(C(Cl)Cl)nc(-c3ccc(Cl)cc3)n2n1	-2.01% (active)
COc1ccc(/C=C2/C(=O)N=C3N2NC(c2ccccc2)=CN3c2ccccc2)cc1	99.8% (inactive)
Nc1nc(Nc2ccc(F)cc2)nn1C(=O)c1cc(Cl)ccc1Cl	58.6% (inactive)
O=C1C=C(Nc2ccccc2)c2ncccc2C1=O	-87.9% (active)
O=C(N/N=C/c1ccc(O)cc1O)c1cccc(Nc2ccnc(C(F)(F)F)c2)c1	12.3% (inactive)
O=C(N=Nc1c(O)[nH]c2ccccc12)Nc1ccc(Br)cc1	88.6% (inactive)
Cc1nonc1-c1ccc2c(c1)OCO2	112% (inactive) and 98.5% (inactive)
COc1ccc(-c2c[nH]c(C(=O)O)c2-c2cc(OC)c(OC)c(OC)c2)cc1	29.6% (inactive)
OCCN1CCN(CC/C=C2\c3ccccc3Sc3ccc(Cl)cc32)CC1	-59.8% (active) and -45.1% (active)
O=C(/C=C/c1ccc(F)cc1)Nc1ncc(Cc2ccc(F)cc2)s1	29.4% (inactive)
O=C1C(Nc2ccc(Cl)cc2)=C(I)C(=O)c2ncccc21	-57.3% (active)
CCCCSc1ccc2nc(-c3ccc(OCCCN=C(N)N)cc3)cn2c1	42.2% (inactive)
COC1=CC(=O)C(OC)=C(O)C1=O	98.7% (inactive)
COc1ccc(-c2cc(-c3cccc(Cl)c3)c(C#N)c(=O)[nH]2)c(OC)c1	96.9% (inactive)
O=C(c1cccc(Br)c1)N1CCN(c2ccnc3cc(Cl)ccc23)CC1	84.5% (inactive)
COc1cc(NC2CCCCC2O)c2nc(-c3ccc(Cl)cc3)ccc2c1 (centres undefined)	69.6% (inactive) and 77.2% (inactive)
CC(=O)c1nn(-c2ccccc2)/c(=N/N=Cc2cn(-c3ccccc3)nc2-c2cc3ccccc3oc2=O)s1	97.6% (inactive)
Nc1ccc(-c2ccc(N)c(Br)c2)cc1Br	23.6% (inactive)
FC(F)(F)Sc1ccc(/C=C/c2cc(/C=C/c3ccc(SC(F)(F)F)cc3)n(-c3ccccc3)n2)cc1	94.3% (inactive)

— PubChem BioAssay (NCI)
